In PubChem BioAssay AID588579 (National Center for Advancing Translational Sciences (NCATS), 2011):
Screen size: about 400,000 compounds; about 2,200 (0.55%) were called active. Not shown: some 1% with an inconclusive outcome. Calls follow the shape of the dose curve; as a rule, active = well fitted inhibition curve with a large enough effect; inconclusive = small, poorly fitted or top-dose-only effect, or another doubt; inactive = no such curve, though single readings can be large or run the other way. Many of the other results were omitted from the sample, so actives are more common in it than they were.

target: DNA polymerase kappa (Homo sapiens) (UniProt Q9UBT6); assay: qHTS for Inhibitors of Polymerase Kappa; conditions: purified Pol kappa, fluorescent DNA synthesis assay, 10 min; series mostly up to 107 µM
Experimental: The processing and repair of DNA interstrand crosslinks (ICL) in eukaryotic cells are extremely complex, potentially involving multiple DNA repair and damage tolerance pathways, including homologous recombination, nucleotide excision repair, translesion synthesis (TLS), and cell cycle checkpoints.
To that end, in a collaboration between the Oregon Health & Science University and the NIH Chemical Genomics Center a 1536-well high-throughput screen was developed. This fluorescent screen was assayed against the NIH Molecular Libraries Small Molecule Repository (MLSMR) to discover inhibitors of Pol Kappa.
NIH Chemical Genomics Center [NCGC]
NIH Molecular Libraries Probe Centers Network [MLPCN]
Assay Submitter (PI): Stephen Lloyd, Oregon Health & Science University
Three microliters of reagents (buffer in column 3 and 4 as negative control and 10 nM Pol kappa in columns 1, 2, and 5-48) were dispensed into a 1536-well black solid-bottom plate. Compounds (23 nL) were transferred via Kalypsys pin tool equipped with 1536-pin array. The plates were then incubated for 15 min at room temperature, and 1 uL substrate (50 nM final concentration) were then added to start the reaction and kinetically read twice at 0 min and 10 min on the Viewlux reader
% is scaled to controls: 0 for no effect and ±100 for the full control effect; potency is read from the fitted curve at half-maximal effect.

DNA polymerase kappa (Homo sapiens), sequence (Q9UBT6 whole entry, looked up): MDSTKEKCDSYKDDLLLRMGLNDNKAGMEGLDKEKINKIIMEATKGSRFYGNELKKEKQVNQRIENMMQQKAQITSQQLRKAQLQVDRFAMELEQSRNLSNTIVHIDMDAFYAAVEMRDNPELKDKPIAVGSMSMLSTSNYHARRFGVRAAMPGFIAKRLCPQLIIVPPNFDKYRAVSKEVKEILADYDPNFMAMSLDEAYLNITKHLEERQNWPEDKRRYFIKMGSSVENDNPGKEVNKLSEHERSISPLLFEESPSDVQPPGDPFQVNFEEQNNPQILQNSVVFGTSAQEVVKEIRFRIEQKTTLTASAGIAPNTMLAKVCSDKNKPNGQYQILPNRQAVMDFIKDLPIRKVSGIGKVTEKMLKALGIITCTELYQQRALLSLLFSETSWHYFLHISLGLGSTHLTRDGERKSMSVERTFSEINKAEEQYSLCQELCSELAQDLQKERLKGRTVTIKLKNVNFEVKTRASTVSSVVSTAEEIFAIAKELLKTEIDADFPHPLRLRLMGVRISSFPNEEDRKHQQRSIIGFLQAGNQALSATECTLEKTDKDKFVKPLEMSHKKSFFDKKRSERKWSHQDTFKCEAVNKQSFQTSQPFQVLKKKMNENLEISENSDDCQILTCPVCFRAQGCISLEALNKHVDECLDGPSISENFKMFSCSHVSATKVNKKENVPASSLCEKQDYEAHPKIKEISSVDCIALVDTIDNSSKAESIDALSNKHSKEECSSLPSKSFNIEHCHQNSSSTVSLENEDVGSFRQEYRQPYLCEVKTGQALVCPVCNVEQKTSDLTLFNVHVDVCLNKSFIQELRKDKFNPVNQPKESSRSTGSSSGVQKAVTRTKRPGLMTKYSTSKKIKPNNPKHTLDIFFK

Potency, active:
Oc1cc(O)c2c(c1)OC(c1ccc(O)c(O)c1)C(O)C2 (stereo unspecified) 3.16 µM
O=C(COC(=O)CCC(=O)c1cccs1)NCc1ccco1 31.6 µM
CCOc1ccc(NC(=O)c2ccc(NC(=O)COC(=O)c3ccc(NC(=O)CC#N)cc3)cc2)cc1 22.4 µM
C=C(C)C(=O)Nc1cccc(C2=NOC3(C2)C[C@H](C(N)=O)N(C(=O)C(c2ccccc2)c2ccccc2)C3)c1 (stereo partly specified) 25.1 µM
O=C(O)c1ccc(NN=CC2=C(N3CCOCC3)/C(=C/c3ccccc3)CC2)cc1 28.2 µM
COc1ccc(C2=Nn3c(nnc3-c3ccccc3OC)SC2)cc1OC1CCCC1 39.8 µM
Cc1ccc(Cc2cnc(N)s2)o1 15.8 µM
Cc1ccc(-c2nn(-c3ccccc3)cc2/C=C2\SC(=S)N(CCCCCC(=O)O)C2=O)o1 79.4 µM
CCOc1cccc2c1N[C@@H](c1ccc(C(=O)O)cc1)[C@H]1CC=C[C@@H]21 3.98 µM
COc1ccccc1C(=O)N/C(=C/c1ccco1)C(=O)Nc1ccc(C(=O)O)cc1 50.1 µM
COc1cc(/C=C2\C(=N)N3N=C(CC(=O)N4CCOCC4)SC3=NC2=O)cc(OC)c1OC 31.6 µM
O=C(O)c1ccc(NS(=O)(=O)c2ccc3c(c2)C(=O)c2cc(S(=O)(=O)Nc4ccc(C(=O)O)cc4)ccc2-3)cc1 79.4 µM
O=C(c1ccc(CS(=O)(=O)c2ccccc2)o1)N1CCN(c2ccccc2)CC1 79.4 µM
CCN(CC)CCOc1ccc2c(c1)C(=NNC(=O)c1ccccn1)c1cc(OCCN(CC)CC)ccc1-2 10 µM
CN(CCOc1ccccc1)C(=O)c1cc(-c2ccco2)nc2ccccc12 79.4 µM
C=C1c2c(Cl)ccc(O)c2C(O)=C2C(=O)[C@]3(O)C(O)=C(C(N)=O)C(=O)[C@@H](N(C)C)[C@@H]3[C@@H](O)C12 (stereo partly specified) 3.98 µM
Cc1ccccc1NC(=O)CN1C(=O)N/C(=C\c2cccn2-c2cccc(C(=O)O)c2)C1=O 14.1 µM

Potency, inactive:
COc1cccc(Cn2c(=O)c(CCc3ccccc3)nc3cnc(N(C)C)nc32)c1
Cc1cccc(NC(=O)COC(=O)c2ccccc2OCc2cccc(Br)c2)c1
Cc1csc[n+]1CCC1CCCCC1
CN1CCN(C(=O)c2cnn(-c3ccccc3)c2NC(=O)c2ccc([N+](=O)[O-])cc2)CC1
COc1cccc(N2CC(NC(=O)/C=C\c3ccccc3)CC2=O)c1 (stereo unspecified)
Nc1ncn(C2OC(CO)C(O)C2O)c(=O)n1 (stereo unspecified)
O=C(c1cccc(F)c1)N1CCC2(CCCN(Cc3ccncc3)C2)CC1
Cc1c(CCO)sc[n+]1CC(=O)c1ccc2ccccc2c1
CC1(C)C=Cc2c(ccc(C(=O)/C=C/c3ccccc3)c2O)O1
CC(=O)OCC(=O)[C@@]1(O)CCC2C3CCC4=CC(=O)CC[C@@]4(C)[C@]3(F)C(O)C[C@]21C (stereo partly specified)
Cc1cc(C)c2nc(SCC(=O)N(C)C3CCS(=O)(=O)C3)cc(C)c2c1 (stereo unspecified)
O=C(Nc1ccccc1C(F)(F)F)c1nc(S(=O)(=O)Cc2ccccc2F)ncc1Cl
Clc1cccc[n+]1CCCC[n+]1ccccc1Cl
N#Cc1ccccc1-c1ccc2ncnc(NCc3cccnc3)c2c1
Cc1noc(C)c1S(=O)(=O)Nc1ccc(C(=O)O)cc1
CN1CCN(/[N+]([O-])=N/Oc2ccc([N+](=O)[O-])cc2[N+](=O)[O-])CC1
Cc1ccc(C(=O)N/C(=C\c2ccco2)C(=O)NC2CCS(=O)(=O)C2)cc1 (stereo unspecified)
O=C(c1ccco1)N1CCC2(CC1)CCN(c1ncccn1)CC2
COc1ccc(Oc2ncc3nc(C)c(=O)n(-c4ccccc4)c3n2)cc1
COc1ccc(-c2ccnc(SCC(=O)N3CCOCC3)n2)cc1
COc1ccc(NC(=O)CSc2nc3ccccc3[nH]2)cc1
COc1cc(OC)c(OC)cc1/C=C1\C=Cc2ccccc21
Nc1nc2nc(Cl)[nH]c2c(=O)[nH]1
Cc1ccc(/C=C(\C#N)C(=O)Nc2cc(C)ccc2C)cc1
COc1cccc(-c2nc(Nc3ccncc3)c3ccccc3n2)c1
C=C1/C(=C\C=C2\CCCC3(C)C2CCC3C(C)/C=C/C(O)C2CC2)CC(O)CC1O (stereo unspecified)
CCc1ccc2oc(-c3ccc(C)c(NC(=O)/C=C/c4ccco4)c3)nc2c1
CN(C)c1ccc(/C=c2\[nH]c(=O)/c(=C/c3ccc(N(C)C)cc3)[nH]c2=O)cc1
COc1cc2nc(N3CCCN(C)CC3)nc(NC(C)C)c2cc1OC
Cc1nnc2n1N=C(c1ccc3c(c1)NC(=O)CO3)CS2
C=CCC1CCC(=O)N2CCCC12 (stereo unspecified)
COc1ccccc1CNc1ncnc2ccc(-c3ccc4c(c3)OCO4)cc12
CN(C)c1ccc(/C=C/C=C/c2ccnc3ccccc23)cc1
CCCN1C(=O)C(NS(=O)(=O)c2ccc(N)cc2)(C(F)(F)F)C(C(=O)OC)=C1C (stereo unspecified)
NC(=O)[C@H]1CC2(CC(c3cccc(NC(=O)[C@H]4CCC(=O)N4)c3)=NO2)CN1C(=O)c1ccccc1C(=O)c1ccccc1 (stereo partly specified)
O=S(=O)(c1cc(Cl)ccc1Cl)N1CCN(Cc2ccco2)CC1
COc1ccc2c3c1OC1CC(O)C=C[C@@]31CCN(C)C2 (stereo partly specified)
OCC(CO)NC1C[C@](O)(CO)[C@@H](O)[C@H](O)[C@H]1O (stereo partly specified)
COc1cc(OC)c(/C=C/c2ccnc3ccccc23)c(OC)c1
CC(=O)c1cccc(Nc2ccc3cc(S(=O)(=O)N4CCC(C)CC4)ccc3n2)c1
CN(C)c1ccc(/C=C/c2c3ccccc3nc3ccccc23)cc1
COc1ccc(-c2cc(C(=O)NCc3cc(OC)c(OC)c(OC)c3)[nH]n2)cc1
CN(C)c1ccc(/C=C2\C=Cc3ccccc32)cc1Br
CC1(C)OC2CC3C4CCC5=CC(=O)CCC5(C)C4(F)C(O)CC3(C)[C@]2(C(=O)CCl)O1 (stereo partly specified)
CC(C)C(N)C(=O)OCCOCn1cnc2c(=O)[nH]c(N)nc21 (stereo unspecified)
CC1(C)O[C@@H]2C[C@@H]3[C@H]4C[C@@H](F)C5=CC(=O)C=C[C@]5(C)[C@@]4(F)[C@@H](O)C[C@]3(C)[C@]2(C(=O)CO)O1
COc1ccc(CCC(=O)c2c(O)cc(OC3OC(CO)C(O)C(O)C3O[C@@H]3OC(C)C(O)C(O)C3O)cc2O)cc1O (stereo partly specified)
O=c1c(-c2ccc(F)cc2)nc2cnc(N3CCOCC3)nc2n1-c1ccccc1
CN(C)C(CNC(=O)CCCOc1ccccc1)c1ccco1 (stereo unspecified)
COc1ccccc1C(=O)NC(=O)COC(=O)c1ccco1
COc1c2c(cc3occ(-c4ccc5c(c4)OCO5)c(=O)c13)OC(C)(C)C=C2
CN(C)c1ccc(/C=C/c2sc3ccccc3[n+]2CCCCBr)cc1
CC1(C)OC2CC(=O)OC[C@@]23C1CC(=O)[C@]1(C)C3CC[C@@]2(C)C(c3ccoc3)OC(=O)C3O[C@@]321 (stereo partly specified)
O=C(O)C(O)[C@@](O)(Cc1ccc(O)cc1)C(=O)O (stereo partly specified)

activity, negative = inhibition, inactive:
CCNc1ncc2ncc(=O)n(Cc3cccc(OC)c3)c2n1 2.21% [at 60.1 µM]
NC(=O)c1sc(-c2ccsc2)cc1N 7.11% [at 19.4 µM]
COc1ccc(C2(C#N)CCC(C(=O)O)CC2)cc1OC1CCCC1 (stereo unspecified) 1.33% [at 19.4 µM]
O=C(Nc1cccc(F)c1)N1CC2(CCN(C(=O)c3cnccn3)CC2)C1 4.72% [at 60.1 µM]
O=C(O)c1ccc(/C=C2/SC(=S)N(c3cccc(C(F)(F)F)c3)C2=O)cc1 -8.36% [at 12 µM]
Cc1ccccc1NC(=O)CN1C(=O)C(C)(C)c2ccccc21 -11.7% [at 60.1 µM]
O=C(c1cc(C(F)(F)F)cc(C(F)(F)F)c1)N1CCC2(CCCN(c3ccccn3)C2)CC1 -9.22% [at 60.1 µM]
CC(=O)OC1CCC2(O)CC1(C)CCC1C2CC1(C)C (stereo unspecified) -9.88% [at 60.1 µM]
COc1ccccc1-c1cc(NCc2cccs2)ncn1 4.13% [at 60.1 µM]
COc1ccc(C[C@H](N)C(=O)N[C@@H]2[C@H](O)[C@H](n3cnc4c(N(C)C)ncnc43)O[C@@H]2CO)cc1 -1.14% [at 12 µM]
CC(C)C1=CC2=CC[C@@H]3[C@](C)(CO)CCC[C@]3(C)C2CC1 (stereo partly specified) -20.7% [at 60.1 µM]
Cc1cccc(CNc2ccnc(-c3cccnc3)n2)c1 -9.88% [at 60.1 µM]
COc1cc2c(cc1OC)CC(=O)N(CCCN(C)C[C@H]1Cc3cc(OC)c(OC)cc31)CC2 3.96% [at 19.4 µM]
C[C@]12CC[C@@H]3C(=CCc4cc(O)ccc43)[C@@H]1CCC2=O -6.88% [at 12 µM]
CN1[C@H]2CC(OC(=O)[C@@H](CO)c3ccccc3)C[C@H]1[C@H]1O[C@H]12 (stereo partly specified) -3.18% [at 12 µM]
